Results on twelve compounds are retold here after ChEMBL document CHEMBL1157539, “Thousands of chemical starting points for antimalarial lead identification” (Nature, 2010).

In this test the test system is Plasmodium falciparum. Nature of the test: GSK_TCMDC: Inhibition of Plasmodium falciparum 3D7 in whole red blood cells, using parasite LDH activity as an index of growth. Test compounds present at 2uM. The class given is functional.
On to `CC(C)(CNC(=O)C1CCN(CCOCc2ccccc2)CC1)c1nc(-c2ccc(Cl)c(O)c2)c(-c2ccncc2)[nH]1.Cl`, for which the Inhibition came out at 100%.

The compound `CSCCC(C(=O)O)N1C(=O)c2ccccc2C1=O` (configuration not stated) had an Inhibition of 91%.

For the compound `CCc1cn(CCc2ccccc2)c2ccc(C(=O)N[C@@H](Cc3ccccc3)[C@H](O)CNC(C)(C)CCCC(C)C)cc12.O=CO`, the Inhibition amounted to 98%.

Regarding `O=C(Nc1cccc(CN2CCCN(Cc3cccnc3)CC2)c1)c1ccc(Cl)c(Cl)c1.O=C(O)C(F)(F)F`, the Inhibition is recorded as 84%.

`CS(=O)(=O)NCCCNCc1cccc(-c2ccc(-c3nc4ccccc4[nH]3)s2)c1.O=C(O)C(F)(F)F` registered an Inhibition of 90%.

Turning to `CN1c2ccc([N+](=O)[O-])cc2C(C)(C)C12C=Cc1cc(Br)cc([N+](=O)[O-])c1O2` (configuration not stated), the Inhibition is recorded as 100%.

`CCn1cnc2c(N3CCCC3=O)cc(C(=O)N[C@@H](Cc3ccccc3)[C@H](O)CNC3CCCCC3)cc21` showed an Inhibition of 98%.

The compound `Fc1ccc2[nH]c(-c3ccc(-c4cccc(CN5CCCCC5)c4)cc3)nc2c1.O=C(O)C(F)(F)F` returned an Inhibition of 100%.

On to `c1ccc(Oc2ccc(Nc3ccnc4cc(-c5ccc(CN6CCCCC6)o5)ccc34)cc2)nc1`, for which the Inhibition worked out at 100%.

`CCN(CCNS(C)(=O)=O)c1ccc(N)c(C)c1.O.O=S(=O)(O)O` displayed an Inhibition of 91%.

Regarding `COc1cc(F)c2ncc(Cl)c([C@H](O)CN3CCC(NCc4ccc5c(n4)NC(=O)CO5)CC3)c2c1.Cl`, the Inhibition is recorded as 99%.

As for `CC(=O)Nc1nc(C(=O)Nc2ccc(-c3ccc(-c4nc5cc(F)ccc5[nH]4)cc3)cc2)cs1`, the Inhibition is given as 100%.
